The list is not random: actives were taken first. Their share in the collection is about 9.4%.
Pf growth 48h: inhibits P. falciparum growth in the first generation, 48 h; Potency, µM (titrated, usually from 28.7 µM), without a hit: at the top dose activity change, negative = inhibition, hits mostly inhibitors; AID 504832; P. falciparum luciferase growth in erythrocytes, 48 h; 5.9% of 310,000 active; note: % is set by controls: 0 for no effect and ±100 for the full control effect
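First compound was added to culture medium, then infected red cells at 0.1% parasitemia and 2% hematocrit (final). After incubation at 37 C under 5% CO2, luciferase detection reagent was dispensed and light output recorded.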
AMA1 RON2 block: AMA1-RON2 (P. falciparum) interaction inhibition; AlphaScreen AMA1-biotinylated RON2 peptide binding; Potency, µM (top dose mostly 58.2 µM), inactives show at the highest dose activity change, negative = inhibition, most hits filed as inhibitors; 0.2% of 360,000 active;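 note: 0% = vehicle wells and -100% = peptide control; nearly all actives have a fitted effect of over 45% in size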
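AMA1 (3D7) with his tag at 25 nM final met compounds first, then biotinylated RON2 peptide at 25 nM; detection used donor plus acceptor beads, 10 µg/mL apiece, read by AlphaScreen after 30 min at room temperature.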
Pf growth 96h: inhibits malaria parasite growth, 96 h; P. falciparum luciferase reporter growth, 96 h; Potency, µM (doses to about 28.7 µM), for inactives: at the top dose activity change, negative = inhibition, most hits filed as inhibitors; 6.9% of 320,000 active; AID 504834; note: % is set by controls: 0 for no effect and ±100 for the full control effect
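Cell-based qHTS: luciferase-tagged P. falciparum in erythrocytes (2% hematocrit, 0.05% parasitemia final) incubated with compounds for 96 hours, 37 C, 5% CO2; luciferase detection reagent then added and luminescence measured.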
SARS PLP yeast: blocks SARS-CoV papain-like protease in a yeast assay; S. cerevisiae expressing SARS-CoV PLpro, growth rescue; Potency, µM (highest dose often 32.9 µM), inactives show at the top dose activity, positive = growth rescue, actives largely listed as activators; 0.19% of 330,000 active; AID 485353; calls by dose curve; note: 0% is about no effect; nearly all actives have a fitted effect of over 55% in size
Active calls of the source: *. Unless noted, calls come from the whole dose curve; as a rule, active = well fitted curve in the direction sought with a large enough effect; inconclusive = small, poorly fitted or top-dose-only effect, or another doubt; inactive = no such curve, though single readings can be large; an effect the other way counts as inactive or inconclusive. Potency is the fitted concentration of half-maximal effect.

COc1ncc(-c2ccc3c(c2)S(=O)(=O)c2cccc(C(=O)NCc4ccco4)c2C3=O)cn1 was read as Pf growth 48h 2%, AMA1 RON2 block 2%, Pf growth 96h inconclusive and SARS PLP yeast 1%.
For NC(=S)NC(=O)/C=C/c1ccccc1 the results were Pf growth 48h 33%, AMA1 RON2 block -3%, Pf growth 96h 2.1µM* and SARS PLP yeast 8%.
Screening Cc1nc(-c2ccc(S(=O)(=O)Nc3ccc(S(N)(=O)=O)cc3)cc2)co1 returned Pf growth 48h -4%, AMA1 RON2 block 5%, Pf growth 96h 10µM* and SARS PLP yeast 5%.
CCN(c1ccccc1)S(=O)(=O)c1ccc(Cl)c(NC(=O)COC(=O)C2CC2C)c1 (centres undefined) was read as Pf growth 48h -13%, AMA1 RON2 block 0%, Pf growth 96h -2% and SARS PLP yeast 1%.
For CCC(C)[C@H](NC(=O)[C@@H]1Cc2c([nH]c3ccccc23)C2c3ccccc3C(=O)N21)C(=O)N1CCC[C@@H]1C(=O)O (some centres undefined) the results were Pf growth 48h inconclusive, AMA1 RON2 block 0%, Pf growth 96h 10µM* and SARS PLP yeast -9%.
O=S(=O)(c1ccc(Br)s1)N1CCN(c2ncccn2)CC1 was read as AMA1 RON2 block 8%, Pf growth 96h 3% and SARS PLP yeast -6%.
`Cn1c(CC(=O)Nc2ccccc2)nnc1SCC(=O)NC1=NCCS1` gave Pf growth 48h -1%, AMA1 RON2 block 10%, Pf growth 96h 2.6µM* and SARS PLP yeast -3%.
`Cc1ccc(C)c(S(=O)(=O)N2CCN(C(=O)c3ccccc3Cc3ccccc3)CC2)c1` gave Pf growth 48h 12µM*, AMA1 RON2 block -5%, Pf growth 96h inconclusive and SARS PLP yeast 2%.
Screening OCCN(CCO)CC(O)COc1ccc2c(c1)OCO2 (centres undefined) returned Pf growth 48h 16%, AMA1 RON2 block -6%, Pf growth 96h 52% and SARS PLP yeast -9%.
Screening O=C(Cn1nnc2ccccc21)c1ccc(Br)cc1 returned Pf growth 48h 43%, AMA1 RON2 block -2%, Pf growth 96h 48% and SARS PLP yeast 1%.
O=C(N/N=C/c1ccc(Br)s1)c1ccccc1[N+](=O)[O-] was read as Pf growth 48h 6%, AMA1 RON2 block 5%, Pf growth 96h 2% and SARS PLP yeast 1%.
COc1ccc(OCC(O)CN2CCC(CN3C(=O)c4cccc5cccc(c45)C3=O)CC2)cc1 (centres undefined) was read as Pf growth 48h 8.3µM*, AMA1 RON2 block -1%, Pf growth 96h 156% and SARS PLP yeast -3%.
For COc1cccc(N2CC(C(=O)NNC(=O)c3ccc(Cl)cc3)CC2=O)c1 (centres undefined) the results were Pf growth 48h 0%, AMA1 RON2 block 54%, Pf growth 96h 5.9µM* and SARS PLP yeast 0%.
Cc1cccc(C(=O)N2CCCC(Nc3ccc(F)c(F)c3)C2)n1 (centres undefined) was read as Pf growth 48h 8%, AMA1 RON2 block -12%, Pf growth 96h -13% and SARS PLP yeast 3%.
`O=C(CCCN1C(=O)/C(=C/c2cccs2)SC1=S)NNC(=O)c1ccccc1O` gave Pf growth 48h 9%, AMA1 RON2 block 1%, Pf growth 96h 3.3µM* and SARS PLP yeast inconclusive.
For O=[N+]([O-])c1cccc(/C=C2\CCc3cnn(C4CCS(=O)(=O)C4)c32)c1 (centres undefined) the results were AMA1 RON2 block -1%.
Screening COCCN(C(=O)CSc1nnc(-c2ccc(Cl)cc2)o1)c1c(N)n(CC(C)C)c(=O)[nH]c1=O returned Pf growth 48h inconclusive, AMA1 RON2 block -4%, Pf growth 96h inconclusive and SARS PLP yeast -3%.
For COc1cc(C2SCC(=O)N2c2nnc(C34CC5CC(CC(C5)C3)C4)s2)cc(OC)c1OC (centres undefined) the results were Pf growth 48h 15µM*, AMA1 RON2 block 6%, Pf growth 96h 0% and SARS PLP yeast 7%.
`Cc1ccn2c(=O)c(C(=O)NCCCN3CCCCC3C)c(O)nc2c1` (centres undefined) gave Pf growth 48h -12%, AMA1 RON2 block -5%, Pf growth 96h inconclusive and SARS PLP yeast -3%.
`CCOC(=O)CC(NC(=O)c1ccco1)c1ccc(C)cc1` (centres undefined) gave Pf growth 48h 3%, AMA1 RON2 block 4%, Pf growth 96h 6.6µM* and SARS PLP yeast 1%.
Screening COc1ccc(NC(=O)CC2C(=O)N(c3ccc(Cl)cc3)C(=S)N2CCc2ccncc2)cc1 (centres undefined) returned Pf growth 48h inconclusive, AMA1 RON2 block -9%, Pf growth 96h 13µM* and SARS PLP yeast -1%.
Screening Cc1ccccc1C(=O)NNC(=O)CCCCC(=O)NNC(=O)c1ccccc1C returned AMA1 RON2 block 26%.
Screening c1csc(-c2csc3nc(CN4CCOCC4)nc(NCc4ccc5c(c4)OCO5)c23)c1 returned Pf growth 48h inconclusive, AMA1 RON2 block -29%, Pf growth 96h 8.3µM* and SARS PLP yeast -1%.
Screening CCN(CC)C(=O)C1=C(C)NC(=O)NC1c1ccccc1F (centres undefined) returned Pf growth 48h -4%, Pf growth 96h 15% and SARS PLP yeast 7%.
`COC(=O)C1=NNC2C(=O)N(C3CCCCC3)C(=O)C12` (centres undefined) gave Pf growth 48h 15%, AMA1 RON2 block -4%, Pf growth 96h 3.3µM* and SARS PLP yeast 2%.
For COc1cc2c(cc1OC)C(c1cc3ccc(C)cc3[nH]c1=O)N(C(=O)c1ccco1)CC2 (centres undefined) the results were Pf growth 48h 13µM*, AMA1 RON2 block -7%, Pf growth 96h 5% and SARS PLP yeast -1%.
Screening O=C(c1ccco1)N1CCN(C(=O)N2c3ccccc3Sc3ccccc32)CC1 returned Pf growth 48h 12µM*, AMA1 RON2 block -19%, Pf growth 96h inconclusive and SARS PLP yeast -13%.
`NS(=O)(=O)c1ccc(NC(=O)CN2CCN(S(=O)(=O)/C=C/c3ccccc3)CC2)cc1` gave Pf growth 48h -21%, AMA1 RON2 block -8%, Pf growth 96h 7% and SARS PLP yeast 5%.
`Cc1cc(NCc2ccccn2)n2nc(C)c(-c3ccc(Cl)cc3)c2n1` gave Pf growth 48h 1.7µM*, AMA1 RON2 block 88%, Pf growth 96h 2.9µM* and SARS PLP yeast 0%.
Screening Cn1cc(CN2CCC(C(=O)Nc3cccc(-c4cccc(F)c4)c3)CC2)cn1 returned Pf growth 48h -26%, AMA1 RON2 block -16%, Pf growth 96h inconclusive and SARS PLP yeast 7%.
For O=C(N/N=C/c1cc(Br)c(O)c(Br)c1O)c1cccnc1 the results were Pf growth 48h 10µM*, AMA1 RON2 block -6%, Pf growth 96h -14% and SARS PLP yeast 5%.
`Cc1ccccc1-c1ccc(C(=O)Nc2cccc(F)c2)o1` gave Pf growth 48h -16%, AMA1 RON2 block -12%, Pf growth 96h -61% and SARS PLP yeast -58%.
For CCc1cc([N+](=O)[O-])cc(CC)c1N the results were AMA1 RON2 block 4%, Pf growth 96h inconclusive and SARS PLP yeast 1%.
COc1cc(C(=S)N2CCCC2)ccc1OS(=O)(=O)c1ccc(NC(C)=O)cc1 was read as Pf growth 48h 2.1µM*, AMA1 RON2 block -4%, Pf growth 96h 126% and SARS PLP yeast 0%.

Bioassay records deposited in PubChem BioAssay by National Center for Advancing Translational Sciences (NCATS).
